Assay [1] addresses Progesterone receptor (Homo sapiens) (UniProt P06401). The experiment in a line: qHTS assay to identify small molecule agonists of the progesterone receptor (PR) signaling pathway (AID 1346784; calls by dose curve; note: nearly all actives have a fitted effect of over 30% in size). In short, it runs like this: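 Using charcoal-stripped serum (2%) to limit endogenous steroids, PR-UAS-bla HEK 293T cells received compounds for 16 hr at 37C after 6 hr plating; beta-lactamase FRET fluorescence was recorded following 2 hr substrate loading at room temperature.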
In general terms: In qHTS, concentration-response curves come from the screen itself.

Assay [2] has the same target. As to the kind of experiment: qHTS assay to identify small molecule antagonists of the progesterone receptor (PR) signaling pathway (AID 1346795; active = well fitted inhibition curve with a large enough effect in the signal ratio in the repeat runs, not every such curve was filed as active; the % refers to the signal ratio). In short, it runs like this:
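Inhibition of R5020-induced (1 nM final) beta-lactamase reporter signal in PR-UAS-bla HEK293T cells was scored by FRET fluorescence after overnight (16 hr) compound treatment.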

Assay [3] in a line: qHTS assay to identify small molecule antagonists of the progesterone receptor (PR) signaling pathway - cell viability counter screen (AID 1346798). Note: series mostly up to about 92 µM; nearly all actives have a fitted effect of over 50% in size. The gist of the method: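 ATP content as viability readout: CellTiter-Glo luminescence, 30 min room temperature, in PR-UAS-bla HEK293T cells after 16 hr compound/R5020 treatment at 37C and 5% CO2.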
Assay [4] is described as follows: qHTS assay to identify small molecule antagonists of the TGF-beta/Smad signaling pathway - cell viability counter screen (AID 1346824). Note: nearly all actives have a fitted effect of over 50% in size. The gist of the method:
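SBE-bla HEK 293T cells, incubated overnight, then compound plus 0.25 ng/mL TGF-beta1 (stock added) for 5 hr at 37 C. Viability was read in the same wells by CellTiter-Glo luminescence after 30 min at room temperature.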

The nature of assay [5]: qHTS assay to identify small molecule agonists of the TGF-beta/Smad signaling pathway - cell viability counter screen (AID 1346829). Note: top concentration of the series differs between compounds; nearly all actives have a fitted effect of over 45% in size. In short, it runs like this: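 Same-well cytotoxicity: CellTiter-Glo added after the 2 hr room-temperature beta-lactamase substrate step, luminescence measured 30 min later; cells had 5 hr of compound at 37 C.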
Assay [6] in a line: qHTS assay to identify small molecule agonists of the TGF-beta/Smad signaling pathway (AID 1346859; active = well fitted activation curve with a large enough effect in the signal ratio in the repeat runs, not every such curve was filed as active; the % refers to the signal ratio; note: series mostly up to about 77 µM). The gist of the method: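 Stable Smad binding element-beta-lactamase HEK 293T cells; 5 hr compound exposure at 37 C under 5% CO2; 2 hr room-temperature substrate step; fluorescence excited at 405 nm, collected at 460 nm and 530 nm.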
Assay [7] has as its target Thyrotropin-releasing hormone receptor (Homo sapiens) (UniProt P34981). As to the kind of experiment: qHTS assay to identify small molecule antagonists of the thyrotropin-releasing hormone receptor (TRHR) signaling pathway (AID 1346877; active = well fitted inhibition curve with a large enough effect in the repeat runs, not every such curve was filed as active; note: series mostly up to about 51 µM). The gist of the method:
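HEK293/TRHR cells, 18 h, 37 °C; Ca2+ dye 2 h; cpd 5 min RT; TRH 1 nM final; fluorescence read 3 min, 1 s intervals; 15 concs, triplicate.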

Assay [8] has the same target. The experiment in a line: qHTS assay to identify small molecule agonists of the thyrotropin-releasing hormone receptor (TRHR) signaling pathway (AID 1346891; calls by dose curve;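 note: HEK293 cells expressing TRHR with calcium dye readout; series mostly up to about 58 µM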). In short, it runs like this: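 In 1536-format, 1500 TRHR-Hek293 cells per well grew 18 h, took up calcium dye for 2 h at 37 °C, received compound, and were read kinetically; 15-point titrations, triplicates.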

Assay [9] is described as follows: Human pregnane X receptor (PXR) small molecule agonists, qHTS cell viability counter screen (AID 1346977). Note: nearly all actives have a fitted effect of over 50% in size. The gist of the method: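 Readout is CellTiter-Fluor fluorescence from PXR-Luc HepG2 cells. Plated cells rested 5hr, then were treated with compounds for 24hr at 37C and 5% CO2, with reagent present during the last hour.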
Assay [10] in a line: Caspase-3/7 induction in HepG2 cells by small molecules, qHTS assay (AID 1346978). Note: nearly all actives have a fitted effect of over 15% in size. In short, it runs like this: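 Wild-type HepG2 cells, 2,000/well, settled 5 hr at 37 C and 5% CO2, then compound-treated for 17 hr; caspase-3/7 activity read by luminescent Caspase-Glo 3/7 after 30 min at room temperature.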
Assay [11] is described as follows: Caspase-3/7 induction in CHO-K1 cells by small molecules, qHTS cell viability counter screen (AID 1346979). Note: nearly all actives have a fitted effect of over 35% in size. The gist of the method:
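To flag cytotoxic compounds, treated CHO-K1 wild-type cells were given CellTiter-Fluor at 16hr and read fluorescently after 1hr at 37C; the caspase-3/7 luminescence was measured in these same wells.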

A short description of assay [12]: Caspase-3/7 induction in CHO-K1 cells by small molecules, qHTS assay (AID 1346980). Note: nearly all actives have a fitted effect of over 15% in size. In short, it runs like this: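 Wild-type CHO-K1 cells exposed to compounds for 17hr at 37 C, 5% CO2. Caspase-3/7 activity then measured by Caspase-Glo 3/7 luminescence after 30min at room temperature.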
Assay [13] is described as follows: Caspase-3/7 induction in HepG2 cells by small molecules, qHTS cell viability counter screen (AID 1346981). Note: series mostly up to about 92 µM; nearly all actives have a fitted effect of over 30% in size. In short, it runs like this:
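Fluorescence read-out of live-cell protease activity (CellTiter-Fluor) after 1 hr with reagent. This was measured in the same wells as the caspase-3/7 luminescence, on HepG2 cells exposed to DMSO-dissolved compounds for 16 hr at 37 C.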

Assay [14] concerns the target Acetylcholinesterase (Homo sapiens) (UniProt P22303). As to the kind of experiment: Acetylcholinesterase (AChE) small molecule antagonists: colormetric cell-based qHTS assay (AID 1347395; calls by dose curve; note: nearly all actives have a fitted effect of over 30% in size; note: potency is the fitted concentration of half-maximal effect). In short, it runs like this:
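Neuroblastoma line SH-SY5Y supplied the enzyme; cells were preincubated with compound for 30 min at 37 C and 5% CO2. Acetylthiocholine with DTNB was then added for 90 min at 37 C, and thiocholine was measured by colour.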

Assay [15] in a line: qHTS assay to identify small molecule agonists of the progesterone receptor (PR) signaling pathway - cell viability counter screen (AID 1346799; calls by dose curve; note: nearly all actives have a fitted effect of over 45% in size). The gist of the method:
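Cytotoxicity in PR-bla HEK293T cells: 16 h compound, 37C; CellTiter-Glo added post-FRET read; luminescence after 30 min RT.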

Assay [16] addresses Nuclear receptor subfamily 1 group I member 2 (Homo sapiens) (UniProt O75469). As to the kind of experiment: Human pregnane X receptor (PXR) small molecule agonists, qHTS assay (AID 1346982). Note: nearly all actives have a fitted effect of over 35% in size. Note: potency is the fitted concentration of half-maximal effect. In short, it runs like this: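 HepG2 PXR-Luc reporter line, 5% charcoal-stripped FBS; 5 hr pre-incubation, compound (DMSO) 24 hr at 37 C/5% CO2; ONE-Glo 30 min RT; luminescence read-out.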

In assay [17] the target is Acetylcholinesterase (Homo sapiens) (UniProt P22303). As to the kind of experiment: Acetylcholinesterase (AChE) small molecule antagonists: enzyme-based qHTS assay (AID 1347397; calls by dose curve; note: nearly all actives have a fitted effect of over 55% in size; note: potency is the fitted concentration of half-maximal effect). The note with it: Potency: AChE enzyme activity inhibition. The gist of the method:
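Colorimetric DTNB read-out of thiocholine released from acetylthiocholine by recombinant human AChE (50 mU/mL as dispensed). Compounds were preincubated 30 min at RT before substrate/DTNB addition, with a 10 min RT reaction.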

SMILES strings stand for the structures. Values without a mark were called inactive. Results filed as inconclusive are left out. Activity calls are given as the source filed them. Unless noted, calls come from the whole dose curve; as a rule, active = well fitted curve in the direction sought with a large enough effect in the repeat runs; inconclusive = weak or mixed curves; inactive = no such curve, though single readings can be large; an effect the other way counts as inactive or inconclusive.

Chain of Nuclear receptor subfamily 1 group I member 2 (Homo sapiens) (O75469 whole entry, looked up): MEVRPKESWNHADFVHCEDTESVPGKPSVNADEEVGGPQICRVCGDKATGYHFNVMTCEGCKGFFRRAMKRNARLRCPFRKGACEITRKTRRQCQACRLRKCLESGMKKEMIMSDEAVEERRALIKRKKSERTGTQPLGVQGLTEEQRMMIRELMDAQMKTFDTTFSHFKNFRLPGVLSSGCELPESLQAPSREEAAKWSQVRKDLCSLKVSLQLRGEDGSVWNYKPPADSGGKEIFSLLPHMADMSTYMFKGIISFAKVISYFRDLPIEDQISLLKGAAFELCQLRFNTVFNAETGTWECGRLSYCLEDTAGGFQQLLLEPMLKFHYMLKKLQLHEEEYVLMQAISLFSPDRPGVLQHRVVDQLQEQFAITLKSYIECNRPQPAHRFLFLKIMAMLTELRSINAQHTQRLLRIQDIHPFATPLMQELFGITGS
Chain of Thyrotropin-releasing hormone receptor (Homo sapiens) (P34981 whole entry, looked up): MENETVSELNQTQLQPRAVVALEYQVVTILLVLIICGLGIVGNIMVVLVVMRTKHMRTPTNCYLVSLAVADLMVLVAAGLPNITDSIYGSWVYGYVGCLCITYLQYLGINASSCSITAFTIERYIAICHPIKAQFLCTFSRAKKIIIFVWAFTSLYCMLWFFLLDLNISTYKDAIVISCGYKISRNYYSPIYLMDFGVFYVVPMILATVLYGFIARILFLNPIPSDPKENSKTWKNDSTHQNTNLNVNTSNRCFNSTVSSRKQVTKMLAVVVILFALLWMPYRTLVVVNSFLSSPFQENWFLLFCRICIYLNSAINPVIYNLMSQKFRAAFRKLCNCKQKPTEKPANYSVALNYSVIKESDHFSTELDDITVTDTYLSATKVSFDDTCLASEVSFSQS
Chain of Acetylcholinesterase (Homo sapiens) (P22303 whole entry, looked up): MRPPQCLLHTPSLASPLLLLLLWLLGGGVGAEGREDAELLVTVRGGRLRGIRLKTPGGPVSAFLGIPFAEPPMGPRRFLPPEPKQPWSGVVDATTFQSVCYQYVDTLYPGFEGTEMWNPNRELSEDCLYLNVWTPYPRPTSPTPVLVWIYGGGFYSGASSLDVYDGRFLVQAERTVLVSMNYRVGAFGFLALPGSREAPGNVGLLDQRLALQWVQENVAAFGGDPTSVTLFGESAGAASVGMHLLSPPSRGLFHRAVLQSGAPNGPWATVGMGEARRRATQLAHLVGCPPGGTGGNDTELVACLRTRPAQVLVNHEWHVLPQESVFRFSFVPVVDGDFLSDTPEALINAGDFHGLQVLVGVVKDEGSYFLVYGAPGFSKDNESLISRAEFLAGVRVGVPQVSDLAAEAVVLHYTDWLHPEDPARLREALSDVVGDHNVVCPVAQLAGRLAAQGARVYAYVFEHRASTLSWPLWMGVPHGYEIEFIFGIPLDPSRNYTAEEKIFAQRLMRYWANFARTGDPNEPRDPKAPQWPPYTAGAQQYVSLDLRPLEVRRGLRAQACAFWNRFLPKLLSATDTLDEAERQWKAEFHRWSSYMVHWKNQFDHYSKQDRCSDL
Chain of Progesterone receptor (Homo sapiens) (P06401 whole entry, looked up): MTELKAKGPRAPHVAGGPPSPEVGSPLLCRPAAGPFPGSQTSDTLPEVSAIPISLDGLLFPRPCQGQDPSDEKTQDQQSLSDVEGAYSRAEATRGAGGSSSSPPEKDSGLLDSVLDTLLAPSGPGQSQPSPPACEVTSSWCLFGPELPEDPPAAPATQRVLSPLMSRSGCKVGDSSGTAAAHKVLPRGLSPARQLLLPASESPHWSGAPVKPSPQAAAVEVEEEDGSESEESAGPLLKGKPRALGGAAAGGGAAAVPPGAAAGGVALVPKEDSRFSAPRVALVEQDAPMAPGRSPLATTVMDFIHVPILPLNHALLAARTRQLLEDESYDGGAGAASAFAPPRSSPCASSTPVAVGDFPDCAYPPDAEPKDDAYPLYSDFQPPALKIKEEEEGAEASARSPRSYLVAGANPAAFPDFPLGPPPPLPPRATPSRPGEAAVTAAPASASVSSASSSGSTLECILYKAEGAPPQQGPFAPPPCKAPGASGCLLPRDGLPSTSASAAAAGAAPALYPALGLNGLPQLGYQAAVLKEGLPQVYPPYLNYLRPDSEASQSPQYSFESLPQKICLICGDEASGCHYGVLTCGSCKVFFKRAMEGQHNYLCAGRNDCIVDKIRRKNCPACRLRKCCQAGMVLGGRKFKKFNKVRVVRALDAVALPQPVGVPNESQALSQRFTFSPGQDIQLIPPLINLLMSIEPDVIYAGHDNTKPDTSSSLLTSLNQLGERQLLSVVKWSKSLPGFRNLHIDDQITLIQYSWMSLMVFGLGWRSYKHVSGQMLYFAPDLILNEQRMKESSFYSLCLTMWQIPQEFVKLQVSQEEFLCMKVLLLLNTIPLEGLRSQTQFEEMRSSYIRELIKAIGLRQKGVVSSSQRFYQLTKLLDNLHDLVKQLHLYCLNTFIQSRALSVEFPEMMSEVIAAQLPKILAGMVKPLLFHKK

As for `CCOC(=O)C(c1c(O)c2ccccc2oc1=O)c1c(O)c2ccccc2oc1=O`, the Potency result in assay [1], in [2], in [3], in assay [4], in assay [9] and in assay [10] was “inactive” throughout. Besides, the Potency result in [11], in [12], in [13] and in assay [14] was “inactive” in each case. Besides, the molecule was classed as inactive in assay [5], in assay [6], in [7] and in [8].

On to `O=C1OC(=O)C2C1C1(Cl)C(Cl)=C(Cl)C2(Cl)C1(Cl)Cl` (centres undefined), for which the Potency result in assay [1], in [2], in assay [3], in [15], in assay [9] and in [10] was “inactive” throughout. Also, the Potency entry in assay [11], in [12], in assay [13], in assay [16] and in [17] was “inactive” each time. Besides, the molecule was classed as inactive in assay [5], in [6], in assay [7] and in assay [8].

Turning to `COc1cc(OC)nc(NC(=O)NS(=O)(=O)c2ncccc2C(=O)N(C)C)n1`, the Potency entry in assay [1], in [2], in assay [3], in assay [15], in assay [9] and in assay [10] was “inactive” each time. Also, the Potency entry in assay [11], in [12], in [13], in [16], in assay [14] and in assay [17] was “inactive” each time. Also, the molecule was called inactive in assay [5], in assay [6], in assay [7] and in assay [8].

Consider `COc1ncc(F)c2nc(S(=O)(=O)Nc3c(F)cccc3F)nn12`, for which the Potency result in assay [1], in assay [2], in [3], in assay [15], in assay [9] and in assay [10] was “inactive” each time. Besides, the Potency entry in assay [11], in assay [12], in assay [16] and in assay [17] was “inactive” each time. Further, the call in assay [5], in [6], in assay [7] and in assay [8] was inactive.

Consider `Cc1nc(N)nc(N)n1`, for which the Potency result in [1], in assay [2], in [3], in assay [15], in assay [9] and in assay [10] was “inactive” in each case. In addition, the Potency result in assay [11], in [12], in assay [13], in assay [16], in assay [14] and in assay [17] was “inactive” in each case. The result in assay [5], in [6], in assay [7] and in assay [8] was inactive.

For the molecule `CC(C)COP(=O)(OCC(C)C)OCC(C)C`, the Potency entry in assay [1], in assay [2], in assay [3], in assay [4], in assay [9] and in assay [10] was “inactive” in each case. In addition, the Potency result in assay [11], in assay [12], in [13], in assay [16], in [14] and in [17] was “inactive” each time. The molecule was called inactive in assay [5], in [6], in assay [7] and in [8].

As to `CCOP(=S)(Oc1cnc(C(C)(C)C)nc1)OC(C)C` (centres undefined), the Potency result in assay [1], in assay [2], in assay [3], in assay [15], in assay [9] and in [10] was “inactive” throughout. The Potency entry in [11], in assay [12] and in assay [13] was “inactive” throughout. Moreover, the molecule was classed as inactive in [5] and in assay [6]. The values for the Potency in assay [16], in [14] and in assay [17] were 24.3 µM (active), 39.9 µM (active) and 63.3 µM (active), respectively.

In the case of `CC(=O)C(Cl)Cl`, the Potency entry in [1], in assay [2], in [3], in assay [15], in assay [9] and in assay [10] was “inactive” in each case. Besides, the Potency result in [11], in assay [12], in assay [13], in assay [16], in assay [14] and in [17] was “inactive” throughout. In addition, the molecule was called inactive in assay [5] and in assay [6].

The values above are taken from PubChem BioAssay (Tox21).
